Assay [1] addresses Protein kinase C gamma type (Homo sapiens) (UniProt P05129). The settings on record: at 1 µM.
Assay [2] concerns the target T1, Protein kinase C iota type (Homo sapiens) (UniProt P41743).
T1 sequence (whole entry): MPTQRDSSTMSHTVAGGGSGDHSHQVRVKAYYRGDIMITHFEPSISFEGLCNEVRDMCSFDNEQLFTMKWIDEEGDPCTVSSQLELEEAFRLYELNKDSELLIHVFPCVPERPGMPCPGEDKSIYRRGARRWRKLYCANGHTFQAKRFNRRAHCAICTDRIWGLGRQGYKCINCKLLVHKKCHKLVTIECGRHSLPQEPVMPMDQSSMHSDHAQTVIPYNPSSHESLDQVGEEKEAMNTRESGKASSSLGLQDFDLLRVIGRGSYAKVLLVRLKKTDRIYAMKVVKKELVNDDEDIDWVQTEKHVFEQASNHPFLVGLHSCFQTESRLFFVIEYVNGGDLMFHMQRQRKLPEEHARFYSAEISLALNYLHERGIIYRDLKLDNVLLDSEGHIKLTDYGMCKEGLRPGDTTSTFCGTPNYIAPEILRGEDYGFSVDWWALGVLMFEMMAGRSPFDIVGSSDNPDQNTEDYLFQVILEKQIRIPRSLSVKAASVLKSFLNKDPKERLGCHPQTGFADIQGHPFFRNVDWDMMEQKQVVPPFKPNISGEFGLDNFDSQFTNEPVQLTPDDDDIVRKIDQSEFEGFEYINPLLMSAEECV
The settings on record: at 0.1 µM.

In assay [3] the target is T1, Protein kinase C iota type (Homo sapiens). To be noted: at 1 µM.
The target in assay [4] is Protein kinase C theta type (Homo sapiens) (UniProt Q04759). To be noted: at 0.1 µM.
Protein kinase C theta type (Homo sapiens), sequence (Q04759 whole entry, looked up): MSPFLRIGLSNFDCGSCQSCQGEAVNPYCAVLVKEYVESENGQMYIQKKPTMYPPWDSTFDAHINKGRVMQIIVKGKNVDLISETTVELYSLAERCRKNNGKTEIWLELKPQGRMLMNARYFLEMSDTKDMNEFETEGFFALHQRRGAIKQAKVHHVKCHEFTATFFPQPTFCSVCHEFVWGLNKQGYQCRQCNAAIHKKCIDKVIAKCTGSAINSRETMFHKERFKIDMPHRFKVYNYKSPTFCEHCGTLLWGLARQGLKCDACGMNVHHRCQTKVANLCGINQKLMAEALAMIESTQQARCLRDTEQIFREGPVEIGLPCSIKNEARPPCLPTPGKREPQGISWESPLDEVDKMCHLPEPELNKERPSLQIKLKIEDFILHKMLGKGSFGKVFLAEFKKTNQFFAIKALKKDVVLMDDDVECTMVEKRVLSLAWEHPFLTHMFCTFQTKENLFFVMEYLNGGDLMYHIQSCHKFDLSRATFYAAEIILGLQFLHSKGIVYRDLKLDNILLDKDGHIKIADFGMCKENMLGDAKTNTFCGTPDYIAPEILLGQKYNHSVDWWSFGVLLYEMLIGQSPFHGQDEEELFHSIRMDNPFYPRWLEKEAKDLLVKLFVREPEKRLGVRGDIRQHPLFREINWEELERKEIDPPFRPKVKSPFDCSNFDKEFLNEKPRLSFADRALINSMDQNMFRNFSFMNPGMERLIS
For assay [5] the target is unchanged. To be noted: at 1 µM.
In assay [6] the target is Protein kinase C beta type (Homo sapiens) (UniProt P05771). The settings on record: at 0.1 µM.
Protein kinase C beta type (Homo sapiens), sequence (P05771 2-671 limits assumed): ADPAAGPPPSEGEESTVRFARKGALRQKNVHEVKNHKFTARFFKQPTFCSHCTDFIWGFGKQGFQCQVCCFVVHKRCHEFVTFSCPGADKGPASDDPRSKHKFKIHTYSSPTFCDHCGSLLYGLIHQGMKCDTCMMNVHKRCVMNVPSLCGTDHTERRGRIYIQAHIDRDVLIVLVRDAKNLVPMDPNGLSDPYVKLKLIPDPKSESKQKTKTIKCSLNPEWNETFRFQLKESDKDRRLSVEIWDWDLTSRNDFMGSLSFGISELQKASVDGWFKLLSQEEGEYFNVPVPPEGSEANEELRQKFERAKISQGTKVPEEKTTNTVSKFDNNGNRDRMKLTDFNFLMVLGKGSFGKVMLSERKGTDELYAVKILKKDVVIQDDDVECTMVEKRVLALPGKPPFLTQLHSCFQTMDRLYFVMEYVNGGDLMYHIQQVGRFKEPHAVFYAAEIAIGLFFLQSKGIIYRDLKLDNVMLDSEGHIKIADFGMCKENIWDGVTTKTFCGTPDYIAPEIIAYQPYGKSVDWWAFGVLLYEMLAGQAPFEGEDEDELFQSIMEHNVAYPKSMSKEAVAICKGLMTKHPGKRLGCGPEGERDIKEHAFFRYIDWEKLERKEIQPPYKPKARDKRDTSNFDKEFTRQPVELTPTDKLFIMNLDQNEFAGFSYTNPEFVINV
The target is the same in assay [7]. To be noted: at 1 µM.
Assay [8] concerns the target T2, Serine/threonine-protein kinase D1 (Homo sapiens) (UniProt Q15139).
T2 sequence (whole entry): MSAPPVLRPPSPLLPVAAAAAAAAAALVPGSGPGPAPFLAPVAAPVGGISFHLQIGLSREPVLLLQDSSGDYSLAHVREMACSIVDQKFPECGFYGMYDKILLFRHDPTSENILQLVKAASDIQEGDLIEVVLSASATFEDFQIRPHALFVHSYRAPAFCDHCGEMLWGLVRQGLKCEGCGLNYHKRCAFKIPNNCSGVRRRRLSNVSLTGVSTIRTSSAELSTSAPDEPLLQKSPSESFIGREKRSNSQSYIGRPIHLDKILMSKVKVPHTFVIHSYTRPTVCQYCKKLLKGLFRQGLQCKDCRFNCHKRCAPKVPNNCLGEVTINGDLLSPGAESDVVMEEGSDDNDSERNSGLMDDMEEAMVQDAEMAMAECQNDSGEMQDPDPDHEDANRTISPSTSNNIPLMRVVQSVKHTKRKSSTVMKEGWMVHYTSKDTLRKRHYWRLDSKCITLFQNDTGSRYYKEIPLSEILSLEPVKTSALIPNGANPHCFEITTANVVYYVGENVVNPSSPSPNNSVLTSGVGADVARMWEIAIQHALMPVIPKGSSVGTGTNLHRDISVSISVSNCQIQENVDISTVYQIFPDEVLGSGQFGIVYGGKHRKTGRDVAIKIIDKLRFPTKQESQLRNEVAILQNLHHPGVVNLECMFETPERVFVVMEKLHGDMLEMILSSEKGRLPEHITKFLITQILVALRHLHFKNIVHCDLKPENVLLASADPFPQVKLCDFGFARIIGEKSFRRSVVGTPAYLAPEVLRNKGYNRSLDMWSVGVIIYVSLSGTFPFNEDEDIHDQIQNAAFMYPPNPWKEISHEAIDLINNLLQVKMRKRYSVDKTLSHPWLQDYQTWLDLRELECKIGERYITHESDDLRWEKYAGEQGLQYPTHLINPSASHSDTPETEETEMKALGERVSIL
The settings on record: at 0.1 µM.

For assay [9], the target named is T2, Serine/threonine-protein kinase D1 (Homo sapiens). To be noted: at 1 µM.
Assay [10] addresses T3, Serine/threonine-protein kinase D2 (Homo sapiens) (UniProt Q9BZL6).
T3 sequence (whole entry): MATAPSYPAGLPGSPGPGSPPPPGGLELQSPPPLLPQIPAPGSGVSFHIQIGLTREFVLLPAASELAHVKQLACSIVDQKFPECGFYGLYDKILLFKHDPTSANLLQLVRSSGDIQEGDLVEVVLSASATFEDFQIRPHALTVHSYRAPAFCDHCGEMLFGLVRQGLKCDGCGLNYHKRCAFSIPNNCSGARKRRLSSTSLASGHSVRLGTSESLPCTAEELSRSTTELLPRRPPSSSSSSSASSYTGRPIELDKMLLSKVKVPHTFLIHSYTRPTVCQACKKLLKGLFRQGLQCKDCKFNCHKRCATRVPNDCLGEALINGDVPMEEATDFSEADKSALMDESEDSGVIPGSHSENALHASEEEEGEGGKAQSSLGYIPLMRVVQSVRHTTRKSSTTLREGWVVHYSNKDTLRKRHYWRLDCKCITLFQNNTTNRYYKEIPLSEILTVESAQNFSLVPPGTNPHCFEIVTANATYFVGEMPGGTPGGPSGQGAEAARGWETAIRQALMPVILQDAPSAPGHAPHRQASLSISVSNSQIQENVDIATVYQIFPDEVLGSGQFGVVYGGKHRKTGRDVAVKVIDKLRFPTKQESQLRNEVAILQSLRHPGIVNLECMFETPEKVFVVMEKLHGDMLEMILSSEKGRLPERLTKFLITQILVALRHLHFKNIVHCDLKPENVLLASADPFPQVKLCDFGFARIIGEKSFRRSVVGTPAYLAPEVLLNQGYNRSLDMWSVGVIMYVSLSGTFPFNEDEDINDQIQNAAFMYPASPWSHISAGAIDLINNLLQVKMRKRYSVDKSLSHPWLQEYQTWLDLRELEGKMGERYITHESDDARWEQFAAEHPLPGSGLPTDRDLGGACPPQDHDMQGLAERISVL
The settings on record: at 0.1 µM.

In assay [11] the target is T3, Serine/threonine-protein kinase D2 (Homo sapiens). To be noted: at 1 µM.
Assay [12] deals with T4, Serine/threonine-protein kinase D3 (Homo sapiens) (UniProt O94806).
T4 sequence (whole entry): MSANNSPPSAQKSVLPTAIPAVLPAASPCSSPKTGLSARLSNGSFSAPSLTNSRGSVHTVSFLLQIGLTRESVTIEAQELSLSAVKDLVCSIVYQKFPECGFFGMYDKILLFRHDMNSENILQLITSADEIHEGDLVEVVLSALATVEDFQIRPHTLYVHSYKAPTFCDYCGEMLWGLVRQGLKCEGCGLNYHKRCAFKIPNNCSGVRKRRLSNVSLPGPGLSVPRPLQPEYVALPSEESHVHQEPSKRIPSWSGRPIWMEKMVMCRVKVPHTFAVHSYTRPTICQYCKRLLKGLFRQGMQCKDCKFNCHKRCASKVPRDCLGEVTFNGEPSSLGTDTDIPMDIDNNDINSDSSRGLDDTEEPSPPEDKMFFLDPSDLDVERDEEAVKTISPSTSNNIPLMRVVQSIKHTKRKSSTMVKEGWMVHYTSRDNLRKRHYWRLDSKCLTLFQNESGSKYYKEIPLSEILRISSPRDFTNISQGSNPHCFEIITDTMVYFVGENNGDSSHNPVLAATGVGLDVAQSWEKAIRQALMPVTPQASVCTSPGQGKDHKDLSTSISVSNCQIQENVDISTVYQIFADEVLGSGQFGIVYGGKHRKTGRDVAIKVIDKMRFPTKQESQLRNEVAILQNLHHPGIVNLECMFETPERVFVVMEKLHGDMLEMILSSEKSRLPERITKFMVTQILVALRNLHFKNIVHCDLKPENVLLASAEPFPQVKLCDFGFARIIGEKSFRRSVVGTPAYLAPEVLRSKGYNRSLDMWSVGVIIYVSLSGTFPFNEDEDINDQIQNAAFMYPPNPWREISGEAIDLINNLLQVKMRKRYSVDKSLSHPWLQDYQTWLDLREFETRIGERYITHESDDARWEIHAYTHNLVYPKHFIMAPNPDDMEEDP
The settings on record: at 0.1 µM.

The target of assay [13] is T4, Serine/threonine-protein kinase D3 (Homo sapiens). To be noted: at 1 µM.
The target of assay [14] is T5, cGMP-dependent protein kinase 1 (Homo sapiens) (UniProt Q13976).
T5 sequence (whole entry): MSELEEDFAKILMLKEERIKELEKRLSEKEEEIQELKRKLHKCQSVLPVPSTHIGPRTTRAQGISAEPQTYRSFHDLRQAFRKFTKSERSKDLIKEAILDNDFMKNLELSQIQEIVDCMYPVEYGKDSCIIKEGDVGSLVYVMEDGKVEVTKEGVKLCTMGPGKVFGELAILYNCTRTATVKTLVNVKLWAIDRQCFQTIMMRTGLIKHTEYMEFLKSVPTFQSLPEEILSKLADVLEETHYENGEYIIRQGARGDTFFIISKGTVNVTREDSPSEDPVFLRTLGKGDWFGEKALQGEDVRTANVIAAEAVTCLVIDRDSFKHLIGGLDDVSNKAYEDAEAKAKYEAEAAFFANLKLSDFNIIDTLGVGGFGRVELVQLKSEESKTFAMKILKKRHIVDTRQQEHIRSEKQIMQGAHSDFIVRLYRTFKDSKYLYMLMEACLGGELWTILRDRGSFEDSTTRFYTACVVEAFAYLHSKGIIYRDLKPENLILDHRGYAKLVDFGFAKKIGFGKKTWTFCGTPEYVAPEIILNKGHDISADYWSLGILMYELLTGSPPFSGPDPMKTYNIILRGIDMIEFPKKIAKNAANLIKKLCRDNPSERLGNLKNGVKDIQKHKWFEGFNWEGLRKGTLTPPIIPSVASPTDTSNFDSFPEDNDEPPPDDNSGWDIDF
To be noted: at 0.1 µM.

Assay [15] addresses T5, cGMP-dependent protein kinase 1 (Homo sapiens). To be noted: at 1 µM.
Assay [16] deals with T6, cGMP-dependent protein kinase 2 (Homo sapiens) (UniProt Q13237).
T6 sequence (whole entry): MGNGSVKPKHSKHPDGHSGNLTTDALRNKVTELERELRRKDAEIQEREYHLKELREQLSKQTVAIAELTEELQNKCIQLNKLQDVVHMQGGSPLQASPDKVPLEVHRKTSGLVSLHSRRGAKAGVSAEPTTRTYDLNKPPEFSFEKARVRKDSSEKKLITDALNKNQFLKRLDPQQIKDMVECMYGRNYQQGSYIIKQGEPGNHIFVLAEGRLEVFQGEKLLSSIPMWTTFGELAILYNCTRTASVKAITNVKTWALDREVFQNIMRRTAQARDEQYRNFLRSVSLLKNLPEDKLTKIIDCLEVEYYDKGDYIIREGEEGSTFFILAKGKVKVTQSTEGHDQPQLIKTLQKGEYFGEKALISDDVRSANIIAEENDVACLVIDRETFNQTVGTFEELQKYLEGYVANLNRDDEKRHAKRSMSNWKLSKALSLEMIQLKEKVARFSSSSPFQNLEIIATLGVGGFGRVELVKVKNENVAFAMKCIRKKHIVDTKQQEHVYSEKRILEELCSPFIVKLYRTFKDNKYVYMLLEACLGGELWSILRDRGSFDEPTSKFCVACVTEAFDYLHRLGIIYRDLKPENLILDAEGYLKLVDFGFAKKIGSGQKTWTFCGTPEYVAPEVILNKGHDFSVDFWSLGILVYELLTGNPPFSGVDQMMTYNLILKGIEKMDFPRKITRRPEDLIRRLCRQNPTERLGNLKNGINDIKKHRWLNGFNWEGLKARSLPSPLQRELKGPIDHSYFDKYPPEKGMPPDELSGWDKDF
The settings on record: at 0.1 µM.

In assay [17] the target is T6, cGMP-dependent protein kinase 2 (Homo sapiens). To be noted: at 1 µM.
Assay [18] concerns the target T7, cAMP-dependent protein kinase catalytic subunit PRKX (Homo sapiens) (UniProt P51817).
T7 sequence (whole entry): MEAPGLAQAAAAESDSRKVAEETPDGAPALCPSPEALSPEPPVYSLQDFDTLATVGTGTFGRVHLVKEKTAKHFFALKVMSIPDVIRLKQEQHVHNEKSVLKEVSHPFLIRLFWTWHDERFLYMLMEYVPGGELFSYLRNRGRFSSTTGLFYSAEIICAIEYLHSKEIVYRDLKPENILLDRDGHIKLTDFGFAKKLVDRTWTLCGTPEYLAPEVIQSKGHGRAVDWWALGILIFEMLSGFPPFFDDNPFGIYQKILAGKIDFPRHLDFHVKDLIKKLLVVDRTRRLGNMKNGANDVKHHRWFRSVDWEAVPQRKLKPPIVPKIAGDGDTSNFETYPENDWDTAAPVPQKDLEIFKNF
The settings on record: at 0.1 µM.

Assay [19] concerns the target T7, cAMP-dependent protein kinase catalytic subunit PRKX (Homo sapiens). The settings on record: at 1 µM.
Assay [20] addresses Rho-associated protein kinase 1 (Homo sapiens) (UniProt Q13464). To be noted: at 0.1 µM.

Our source for the inhibition values is ChEMBL document CHEMBL1961873, “Compounds: GSK PKIS; Assays: Nanosyn kinase panel” (2012).

Rho-associated protein kinase 1 (Homo sapiens), sequence (Q13464 2-1354 limits assumed): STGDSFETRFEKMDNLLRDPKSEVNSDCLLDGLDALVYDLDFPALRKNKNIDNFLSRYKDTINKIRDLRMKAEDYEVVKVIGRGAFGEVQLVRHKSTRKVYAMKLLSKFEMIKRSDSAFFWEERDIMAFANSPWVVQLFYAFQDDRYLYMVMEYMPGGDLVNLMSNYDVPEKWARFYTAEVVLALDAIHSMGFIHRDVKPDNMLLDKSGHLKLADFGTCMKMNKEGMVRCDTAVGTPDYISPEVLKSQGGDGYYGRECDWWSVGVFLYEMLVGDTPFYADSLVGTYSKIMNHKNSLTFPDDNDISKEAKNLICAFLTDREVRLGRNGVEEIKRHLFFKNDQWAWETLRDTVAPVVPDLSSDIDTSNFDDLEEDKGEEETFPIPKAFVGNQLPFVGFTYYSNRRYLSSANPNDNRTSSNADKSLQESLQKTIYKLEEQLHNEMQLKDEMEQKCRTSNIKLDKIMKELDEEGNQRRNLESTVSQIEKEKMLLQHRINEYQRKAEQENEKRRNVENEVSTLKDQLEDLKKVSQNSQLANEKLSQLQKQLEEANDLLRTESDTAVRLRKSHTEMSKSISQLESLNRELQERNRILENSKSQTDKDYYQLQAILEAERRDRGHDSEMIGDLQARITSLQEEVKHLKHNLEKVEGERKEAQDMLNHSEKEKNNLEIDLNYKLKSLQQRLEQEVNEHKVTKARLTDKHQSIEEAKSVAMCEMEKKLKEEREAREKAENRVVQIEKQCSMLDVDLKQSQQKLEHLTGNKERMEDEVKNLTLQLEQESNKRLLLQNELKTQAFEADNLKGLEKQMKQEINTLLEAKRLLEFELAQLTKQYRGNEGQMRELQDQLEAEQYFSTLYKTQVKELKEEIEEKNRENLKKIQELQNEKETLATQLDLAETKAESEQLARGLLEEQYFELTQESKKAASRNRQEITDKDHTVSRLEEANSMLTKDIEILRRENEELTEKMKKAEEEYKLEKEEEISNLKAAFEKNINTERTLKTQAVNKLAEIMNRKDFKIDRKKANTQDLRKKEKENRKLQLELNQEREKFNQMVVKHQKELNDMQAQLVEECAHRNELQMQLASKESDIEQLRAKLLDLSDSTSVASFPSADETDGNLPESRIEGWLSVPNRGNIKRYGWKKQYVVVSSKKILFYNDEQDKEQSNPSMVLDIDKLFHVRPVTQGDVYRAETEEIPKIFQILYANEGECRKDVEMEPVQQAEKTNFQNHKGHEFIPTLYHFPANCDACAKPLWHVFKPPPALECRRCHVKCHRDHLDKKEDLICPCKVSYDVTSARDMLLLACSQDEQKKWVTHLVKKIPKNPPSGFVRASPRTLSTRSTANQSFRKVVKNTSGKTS

As to `Cc1nnc(-c2ccc(C)c(-c3ccc(C(=O)NCc4ccc(Cl)cc4)cc3)c2)o1`, the inhibition (commonly the change of the read-out against control, counted positive when it falls) is 3.88% in [1]; 2.2% in [2]; 0.35% in assay [3]; 1.83% in assay [4]; 3.97% in assay [5]; 1.36% in [6]. Besides, the inhibition in [7] is 3.21%; in [8], 1%; in assay [9] it was 0.36%; in [10] it was 0.28%; in assay [11], -0.8%; in [12] it was 2.09%. The inhibition was -0.1% in assay [13]; 2.07% in assay [14]; 5.32% in assay [15]; 3.25% in assay [16]; 3.86% in assay [17]; 2.66% in [18]. Moreover, the inhibition in assay [19] turned out to be 5.13%; in assay [20], 1.51%.
As to `Fc1ccc(-c2nc3n(c2-c2ccncc2)CCS3)cc1`, the inhibition in assay [1] was 0.85%; in [2], 2.39%; in assay [3] it was 2.4%; in assay [4] it was 1.87%; in [5] it was 1.91%; in [6] it was 1.53%. The inhibition was determined as 4.27% in [7]; 0.84% in assay [8]; 4.16% in assay [9]; 2.09% in assay [10]; 3.85% in assay [11]; 1.34% in assay [12]. In addition, the inhibition in [13] worked out at 3.94%; in assay [14], 3.66%; in assay [15], 4.28%; in assay [16], 2.32%; in [17] it was 3.35%; in [18], 1.54%. The inhibition in [19] is 1.87%; in [20], 1.14%.
